The values that follow come from PubChem BioAssay (NCATS).

Values without a mark were called inactive. Results filed as inconclusive are left out. Calls of active or inactive are those of the source. Calls follow the shape of the dose curve; as a rule, active = well fitted curve in the direction sought with a large enough effect; inconclusive = small, poorly fitted or top-dose-only effect, or another doubt; inactive = no such curve, though single readings can be large; an effect the other way counts as inactive or inconclusive. Where a SMILES comes first, the peptide text is derived from it. [ ]: non-standard residue; d: D form. Ala(indol-2-yl) = N[C@@H](Cc1cc2ccccc2[nH]1)C(=O)O; Aib = CC(C)(N)C(=O)O

Experiment [1] relates to Zika virus NS2B-NS3 protease (linked construct). The experiment is described as follows: Primary screen NINDS Rhodamine qHTS for Zika virus inhibitors (AID 1347160). Also: % is scaled to controls: 0 for no effect and ±100 for the full control effect; nearly all actives have a fitted effect of over 55% in size. Put shortly:
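Enzyme (25 nM, linked NS2B-NS3) was preincubated 15 min with compound in 10 mM Tris-HCl pH 8.0, 0.01% Tween 20. Rhodamine110 substrate (1.5 microM) was then added and fluorescence read at start and after 15 min.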
(In general: Quantitative high-throughput screening tests each substance at several concentrations.)

Experiment [2] addresses Calcium and integrin-binding protein 1 (Homo sapiens) (UniProt Q99828). The experiment is described as follows: Primary qHTS for Identification of Calcium Integrin Binding Protein 1 (CIB1) Competitor (AID 1508620).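 Also: GST tagged CIB1 binding a fluorescein labelled alphaIIb integrin peptide tracer; top concentration of the series differs between compounds; % is scaled to controls: 0 for no effect and ±100 for the full control effect.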 Put shortly: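 CIB1-GST (1 uM final) and compound incubated 15 min at room temperature before adding FITC-alphaIIb peptide tracer (100 nM final). Competition for binding read by fluorescence polarization (ex 480, em 540) after another 15 min at room temperature.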

Experiment [3] in a line: Primary qHTS for inhibitors of nuclear receptor binding SET domain protein 2 (NSD2) in an isogenic RCH-ACV NSD2 p.E1099K mutant (9B) (AID 1645876). Also: nearly all actives have a fitted effect of over 70% in size. Also: potency is read from the fitted curve at half-maximal effect. As to activity change, negative = viability loss: % is scaled to controls: 0 for no effect and ±100 for the full control effect.
The target of experiment [4] is Glutathione peroxidase 1 (Homo sapiens) (UniProt P07203). The experiment is described as follows: Primary qHTS Assay for Inhibitors of Recombinant Selenoprotein Glutathione Peroxidase 1 (GPX1) (AID 1845191). Also: nearly all actives have a fitted effect of over 65% in size. As to activity, negative = inhibition: % is scaled to controls: 0 for no effect and ±100 for the full control effect. Put shortly:
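NADPH consumption tracked by fluorescence at 340/450 nm between t=0 and t=15 min, room temperature. Final mix: 10 nM GPX1, 100 nM glutathione reductase, 1 mM GSH, 0.5 mM NADPH, 0.5 mM cumene hydroperoxide, 0.01% BSA; 30 min compound–enzyme preincubation.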

The target in experiment [5] is Luciferin 4-monooxygenase (Photinus pyralis) (UniProt P08659). The experiment in a line: Primary firefly luciferase (FLuc) qHTS assay for identification of artifact compounds. (AID 1845220). Also: nearly all actives have a fitted effect of over 60% in size.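 As to activity change, negative = inhibition: plate controls were DMSO vehicle for no effect and no enzyme for full effect.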 The note with it: outcome: dose series up to 54.1 µM unless noted. Put shortly:
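Compounds sat 15 min at room temperature with 10 uM luciferin and 10 uM ATP (pH 7.6 Tris acetate). Firefly luciferase (10 nM final) was then added, and luminescence was read 5 min later. Data normalized to no-enzyme and DMSO controls were Hill-fitted.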

Experiment [6] concerns Nanoluciferase (engineered Oplophorus gracilirostris luciferase). The experiment in a line: Primary Nanoluciferase (NLuc) qHTS assay for identification of artifact compounds. (AID 1845222).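 Also: 0% = DMSO and -100% = no enzyme.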 Put shortly:
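Luminescence from secreted NLuc (filtered, 1:55-diluted S16 cell medium) read 5 min after Nano-Glo substrate; compounds preincubated 15 min, RT. Hill fits of inhibition normalized to DMSO and no-enzyme.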

The test system of a further experiment is CRL-7250. The experiment is described as follows: Cytotoxic Profiling of Annotated Libraries Using Quantitative High-Throughput Screening (AID 1296008). Also: nearly all actives have a fitted effect of over 60% in size. Also: potency is read from the fitted curve at half-maximal effect. As to max response: % is scaled to controls: 0 for no effect and ±100 for the full control effect. Particulars: Five cell lines viability, CellTiter-Glo ATP luminescence, 48-72 h; max response: stronger effect = lower value. Put shortly:
(§1)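 Cytotoxicity was measured as CellTiter-Glo ATP luminescence, read after 10 min at room temperature. Compound treatment of the cells lasted 48 or 72 hr at 37 degrees Celsius in a qHTS format.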
In general terms: Cellular ATP, detected with luciferase, serves as a proxy for viable cell number.

The next experiment has as its system HEK293. Described as above. Particulars: Five cell lines viability, CellTiter-Glo ATP luminescence, 48-72 h; max response: stronger effect = lower value. Put shortly:
as §1

The next experiment deals with HaCat. Described as above. Particulars: Five cell lines viability, CellTiter-Glo ATP luminescence, 48-72 h; max response: stronger effect = lower value. The essentials:
as §1

A further experiment relates to C33A. The experiment in a line: Primary qHTS to identify gynecologic anti-cancer compounds using libraries of approved drugs and bioactive compounds (AID 1345084). Also: nearly all actives have a fitted effect of over 55% in size. Also: potency is read from the fitted curve at half-maximal effect. The note with it: Gynecologic cancer cell panel viability, ATPlite luminescence, 48 h; series mostly up to 57.5 µM. Put shortly: (§2)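 Cells, 1,000 per well, were allowed to settle for 16 h at 37 C before compound addition. Five concentrations were tested for 48 h, and viability was read by ATPlite luminescence after 15 min at room temperature.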

The test system of the next experiment is CASKI. The experiment is described as above. Particulars: Gynecologic cancer cell panel viability, ATPlite luminescence, 48 h; series mostly up to 57.5 µM. The essentials: as §2
Another experiment relates to Es-2. Described as above. Particulars: Gynecologic cancer cell panel viability, ATPlite luminescence, 48 h; series mostly up to 57.5 µM. The essentials: as §2
In a further experiment the test system is Hek293T. The description is as above. The note with it: Gynecologic cancer cell panel viability, ATPlite luminescence, 48 h, control line for the selectivity index; series mostly up to 57.5 µM. The essentials:
as §2

For a further experiment, the system named is JEG-3. Described as above. The note with it: Gynecologic cancer cell panel viability, ATPlite luminescence, 48 h; series mostly up to 57.5 µM. Put shortly: as §2
In a further experiment the test system is OV90. Described as above. The note with it: Gynecologic cancer cell panel viability, ATPlite luminescence, 48 h; series mostly up to 57.5 µM. Put shortly: as §2
A further experiment deals with PA-1. The description is as above. The note with it: Gynecologic cancer cell panel viability, ATPlite luminescence, 48 h; series mostly up to 57.5 µM. Put shortly:
as §2

For a further experiment, the system named is Tov-21-G. Described as above. Particulars: Gynecologic cancer cell panel viability, ATPlite luminescence, 48 h; series mostly up to 57.5 µM. Put shortly: as §2
The next experiment concerns Tov112D. Described as above. Particulars: Gynecologic cancer cell panel viability, ATPlite luminescence, 48 h; series mostly up to 57.5 µM. Put shortly: as §2
In experiment [7] the target is Phospholipid hydroperoxide glutathione peroxidase GPX4 (Homo sapiens) (UniProt P36969). The experiment in a line: Primary qHTS Assay for Inhibitors of Recombinant Selenoprotein Glutathione Peroxidase 4 (GPX4) (AID 1845192). Also: nearly all actives have a fitted effect of over 65% in size. The essentials:
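NADPH consumption followed by fluorescence at 340/450 nm, t=0 and after 15 min at room temperature. Reaction started with cumene hydroperoxide (0.5 mM final) after 30 min compound–GPX4 preincubation; final 200 nM GPX4, 100 nM GR, 1 mM GSH, 0.5 mM NADPH.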

Another experiment concerns NIH3T3. The experiment is described as follows: Cytotoxic Profiling of Annotated Libraries Using Quantitative High-Throughput Screening (AID 1296008). Also: nearly all actives have a fitted effect of over 60% in size. Also: potency is read from the fitted curve at half-maximal effect. Particulars: Five cell lines viability, CellTiter-Glo ATP luminescence, 48-72 h; max response: stronger effect = lower value. The essentials: as §1

Chain of Glutathione peroxidase 1 (Homo sapiens) (P07203 whole entry, looked up): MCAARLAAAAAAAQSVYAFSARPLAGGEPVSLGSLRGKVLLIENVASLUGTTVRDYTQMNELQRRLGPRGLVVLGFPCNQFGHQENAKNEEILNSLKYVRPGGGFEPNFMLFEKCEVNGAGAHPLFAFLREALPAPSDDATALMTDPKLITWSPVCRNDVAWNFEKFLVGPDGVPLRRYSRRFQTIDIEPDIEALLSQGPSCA
Chain of Phospholipid hydroperoxide glutathione peroxidase GPX4 (Homo sapiens) (P36969 whole entry, looked up): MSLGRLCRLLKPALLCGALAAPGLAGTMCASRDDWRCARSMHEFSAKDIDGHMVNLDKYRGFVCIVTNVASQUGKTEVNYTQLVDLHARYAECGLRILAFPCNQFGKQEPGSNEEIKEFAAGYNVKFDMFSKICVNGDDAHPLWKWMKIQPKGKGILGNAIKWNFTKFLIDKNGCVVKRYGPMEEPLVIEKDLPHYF
Chain of Calcium and integrin-binding protein 1 (Homo sapiens) (Q99828 whole entry, looked up): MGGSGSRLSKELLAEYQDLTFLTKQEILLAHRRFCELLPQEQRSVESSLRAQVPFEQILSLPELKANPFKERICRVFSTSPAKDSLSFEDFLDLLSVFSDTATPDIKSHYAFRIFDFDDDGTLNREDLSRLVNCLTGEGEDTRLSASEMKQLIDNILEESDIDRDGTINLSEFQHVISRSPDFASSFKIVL

Turning to `CC(C)(NC(=O)[C@@H](N)Cc1ccc(O)cc1)C(=O)N[C@@H](Cc1cc2ccccc2[nH]1)C(=O)N[C@@H](Cc1ccccc1)C(=O)O` (H-Y[Aib][Ala(indol-2-yl)]F-OH), the activity change, negative = inhibition in experiment [1] is -10.9% [at 10.7 µM]; in experiment [5] it was 1.26% [at 11.6 µM]. In addition, in [2], the Potency entry is “inactive”. Further, the activity change, negative = viability loss in experiment [3] was -7% [at 9.23 µM]. Besides, the activity, negative = inhibition in experiment [4] was 0.29% [at 9.52 µM]; in experiment [6], 2.82% [at 11.6 µM]. Moreover, the figures for the max response in the experiment with CRL-7250, in the experiment on HEK293 and in the experiment on HaCat were -5.29%, -3.45% and -4.8%, respectively. Also, the activity change, negative = cytotoxicity in the experiment on C33A was 17.2% [at 11.6 µM]; in the experiment on CASKI, 4.29% [at 11.6 µM]; in the experiment on Es-2 it was 0.783% [at 11.6 µM]; in the experiment on Hek293T it was -0.36% [at 11.6 µM]; in the experiment with JEG-3, -21.6% [at 11.6 µM]; with OV90 it was 2.67% [at 11.6 µM]. Besides, the activity change, negative = cytotoxicity was 2.34% [at 11.6 µM] with PA-1, 16.4% [at 11.6 µM] with Tov-21-G and -10.9% [at 11.6 µM] with Tov112D.

Consider `CC[C@@H]1C[C@H]2CC[C@H](O2)[C@H](C)C(=O)O[C@@H](C)C[C@@H]2CC[C@@H](O2)[C@@H](C)C(=O)O[C@H](CC)C[C@H]2CC[C@H](O2)[C@H](C)C(=O)O[C@@H](C)C[C@@H]2CC[C@@H](O2)[C@@H](C)C(=O)O1`, for which the Potency result (in experiment [1]; in experiment [2]; in experiment [4]; in experiment [7]; in experiment [6]; in the experiment on JEG-3) was “inactive” throughout. The Potency in experiment [3] was 19.2 nM (active); in the experiment with CRL-7250, 385 nM (active); with HEK293, 54.4 nM (active); with HaCat, 1530 nM (active); in the experiment on NIH3T3, 86.2 nM (active); in the experiment with C33A, 316 nM (active). Besides, the Potency was 447 nM (active) in the experiment on CASKI; 708 nM (active) in the experiment on Es-2; 631 nM (active) in the experiment with Hek293T; 398 nM (active) in the experiment on OV90; 355 nM (active) in the experiment with PA-1; 794 nM (active) in the experiment with Tov-21-G. Moreover, the Potency in the experiment on Tov112D was 562 nM (active). Also, the outcome in experiment [5] was “inactive [at 25.7 µM]”.

For `CC(=O)OC[C@]12C[C@H](O)C(C)=C[C@H]1O[C@@H]1[C@H](O)[C@@H](OC(C)=O)[C@@]2(C)[C@]12CO2`, the Potency result in experiment [1], in experiment [2], in experiment [4], in experiment [7] and in experiment [6] was “inactive” throughout. Besides, the Potency is 6.4 nM (active) in experiment [3]; 36 nM (active) in the experiment with CRL-7250; 8.1 nM (active) in the experiment on HEK293; 90.4 nM (active) in the experiment on HaCat; 45.3 nM (active) with NIH3T3; 447 nM (active) with C33A. For the same molecule, the Potency in the experiment with CASKI is 31.6 nM (active); with Es-2, 199 nM (active); with Hek293T it was 89.1 nM (active); with JEG-3, 224 nM (active); in the experiment with OV90 it was 12600 nM (active); in the experiment on PA-1, 1780 nM (active). Also, the Potency in the experiment with Tov-21-G is 178 nM (active); with Tov112D, 100 nM (active). In addition, in experiment [5], the molecule was classed as inactive.

For `CC(=O)OC[C@]12C[C@H](OC(=O)CC(C)C)C(C)=C[C@H]1O[C@@H]1[C@H](O)[C@@H](OC(C)=O)[C@@]2(C)[C@@]12CO2`, the Potency entry in [1], in [2], in experiment [7] and in experiment [6] was “inactive” throughout. Besides, the Potency in experiment [3] was 22.4 nM (active); in the experiment with CRL-7250, 89.3 nM (active); in the experiment on HEK293, 22.4 nM (active); in the experiment with HaCat, 224 nM (active); in the experiment on NIH3T3, 50.2 nM (active); in the experiment on CASKI it was 199 nM (active). Moreover, the Potency in the experiment with Es-2 is 100 nM (active); in the experiment with Hek293T, 112 nM (active); in the experiment with JEG-3 it was 1000 nM (active); in the experiment with OV90 it was 2510 nM (active); with Tov-21-G it was 224 nM (active); in the experiment on Tov112D, 224 nM (active). The outcome in [5] is “inactive [at 25.7 µM]”.
